Assay results: PubChem BioAssay (NCATS)
Unmarked numbers belong to inactive results. Inconclusive results are not listed. A call without a number means that no potency is given here. Active and inactive are the calls of the source. The call rests on the fitted dose curve; in most records, active means well fitted curve in the direction sought with a large enough effect; inconclusive means small, poorly fitted or top-dose-only effect, or another doubt; inactive means no such curve, though single readings can be large; an effect the other way counts as inactive or inconclusive.

Columns and labels:
[1] = Cellular Toxicity (caspase-3) Mesangial (AID 660); conditions: mesangial cells, normalized: DMSO 0%, 100 µM tamoxifen 100%; at 91.7 µM (top of the series);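 further: combined caspase 3 and 7 activity read by Caspase-Glo luminescence; cells exposed to compound for 16 h before the caspase read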
Procedure, shortened: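 AC50 values come from Hill-equation fits of caspase 3/7 activation, measured as Caspase-Glo luminescence in human glomerular mesangial cells exposed to compound for 16 h at 37 °C; 100% set by 100 uM tamoxifen.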

[2] = Cellular Toxicity (caspase-3) SK-N-SH (AID 661)
Procedure, shortened: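 Apoptosis readout in SK-N-SH neuroblastoma: Caspase-Glo 3/7 luminescence following 16 hr treatment in complete culture medium. Normalization used DMSO and 10 uM staurosporine controls.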

[3] = Cellular Toxicity (caspase-3) Hek293 (AID 664); conditions: HEK293 caspase-3 activation, DMSO = 0%, 100 µM tamoxifen = 100%; at 92.2 µM (top of the series);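 further: cells exposed to compound for 16 h at 37 °C before readout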
Procedure, shortened: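 Apoptosis readout: Caspase-Glo 3/7 signal in human HEK293 cells following 16-hour compound incubation. Responses scaled between DMSO baseline and 100 uM tamoxifen.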

[4] = Cellular Toxicity (caspase-3) N2a (AID 665);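 further: compound exposure lasted 16 h at 37 °C before readout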
Procedure, shortened: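 Concentration-response qHTS: compound-induced caspase-3/7 luminescence in N2a cells (16 h, 37 °C), relative to DMSO and 10 uM staurosporine controls; AC50 obtained using the standard Hill equation.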

[5] = Cellular Toxicity (caspase-3) NIH 3T3 (AID 666);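 further: caspase signal read after 16 h compound exposure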
Procedure, shortened: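 Activity: caspase-3/7 induction, NIH 3T3 cells, 16 hr treatment at 37°C, luminescent Caspase-Glo detection; AC50 via Hill equation.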

[6] = Cellular Toxicity (caspase-3) Renal Proximal Tubule (AID 667); conditions: Potency: caspase-3 activation;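 further: cells exposed to compound for 16 hours at 37 °C before detection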; further: potency means the concentration at half of the fitted maximal effect
Procedure, shortened: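 Freshly isolated primary rat kidney proximal tubule cells, 1000/well, treated 16 hr at 37 °C, then Caspase-Glo 3/7 luminescence after 1 hr. Normalized to DMSO and 10 uM staurosporine; AC50 from Hill fit.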

[7] = target: Cytochrome P450 3A4 (Homo sapiens) (UniProt P08684); test: qHTS Assay for Inhibitors and Substrates of Cytochrome P450 3A4 (AID 884); further: nearly all actives have a fitted effect of over 50% in size
Procedure, shortened: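 Luminescent readout of luciferin produced by CYP3A4 (20 nM) dealkylation of Luciferin-PPXE, 25 uM (its KM). NADPH-driven reaction ran 60 min at RT after 10 min compound preincubation; data scaled to 57 uM ketoconazole as 100% inhibition.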

[8] = Cell Viability - LYMP2-001 (AID 921); further: nearly all actives have a fitted effect of over 70% in size
Procedure, shortened: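 Human lymphoblastoid LYMP2-001 cells, 2500 per well, in complete medium, treated 24 h at 37 C. Viability from cellular ATP by CellTiter-Glo luminescence; AC50 from Hill-equation fits of qHTS concentration-response.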

[9] = MultiTox-Fluor Cytotoxicity Assay - LYMP1-001 - Dead Cells (AID 946)
Procedure, shortened: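 In this qHTS, 15 uM tetraoctylammonium bromide defined 100% and DMSO defined basal activity. Lymphoblastoid cells (LYMP1-001, 2500 per well) received compound for 16 hr at 37 C before a fluorogenic dead-cell substrate readout at 485/520 nm.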

[10] = MultiTox-Fluor Cytotoxicity Assay - LYMP1-001 - Live Cells (AID 947)
[11] = Cell Viability - LYMP1-002 - Assay at 16 hr (AID 948)
Procedure, shortened: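 LYMP1-002 human lymphoblastoid cells, 2500/well, were treated with compounds for 16 hr at 37 C in complete medium. Viability was read as intracellular ATP by CellTiter-Glo luminescence, and AC50 was derived from a Hill fit to concentration-response data.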

[12] = MultiTox-Fluor Cytotoxicity Assay - LYMP1-002 - Live Cells (AID 955)
Procedure, shortened: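 In this qHTS viability format, lymphoblastoid cells (LYMP1-002, human) received compound for 16 hr at 37 C. Fluorogenic GF-AFC cleavage by viable cells was detected at 405/510 nm after 1 h at room temperature.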

[13] = MultiTox-Fluor Cytotoxicity Assay - LYMP1-002 - Dead Cells (AID 960); further: nearly all actives have a fitted effect of over 60% in size
Procedure, shortened: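 Concentration-dependent increases in membrane-leaked protease activity are quantified in LYMP1-002 cells after 16 hr treatment; values are normalized against DMSO and tetraoctylammonium bromide (15 uM) controls and AC50 derived by Hill modeling.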

[14] = MultiTox-Fluor Cytotoxicity Assay - LYMP1-003 - Dead Cells (AID 961); further: nearly all actives have a fitted effect of over 70% in size; further: potency means the concentration at half of the fitted maximal effect
Procedure, shortened: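 Acute toxicity is scored as increased dead-cell protease activity in human lymphoblastoid LYMP1-003 cells after 16 h compound exposure in complete culture medium. Activity is normalized to DMSO basal and 15 uM tetraoctylammonium bromide as full response.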

[15] = Cell Viability - LYMP1-003 - Assay at 24 hr (AID 963); further: potency means the concentration at half of the fitted maximal effect
Procedure, shortened: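 The lymphoblastoid line was treated with titrated compounds for 24 hours, and viable cell number estimated from luciferase-based ATP luminescence.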

[16] = Cell Viability - LYMP2-003 (AID 965);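 further: cells exposed to compounds for 24 h before reading; nearly all actives have a fitted effect of over 50% in size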; further: potency means the concentration at half of the fitted maximal effect
Procedure, shortened: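 Human lymphoblastoid LYMP2-003 cells, 2500/well, exposed to compounds for 24 h at 37 C in complete medium. Viability read as intracellular ATP by CellTiter-Glo luminescence; AC50 from Hill-equation fits of qHTS concentration-response data.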

[17] = Cell Viability - LYMP1-003 - Assay at 40 hr (AID 964); further: nearly all actives have a fitted effect of over 60% in size; further: potency means the concentration at half of the fitted maximal effect
Procedure, shortened: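 Acute toxicity is scored as a concentration-dependent loss of intracellular ATP in LYMP1-003 cells (2500/well, complete medium) after 40 hr at 37 C, measured by CellTiter-Glo luminescence; AC50 values derive from standard Hill modelling.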

[18] = target: Cytochrome P450 3A4 (Homo sapiens) (UniProt P08684); test: qHTS Assay for Activators of Cytochrome P450 3A4 (AID 885); further: nearly all actives have a fitted effect of over 65% in size
Procedure, shortened: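 Using 20nM recombinant human CYP3A4 in potassium phosphate (200mM), substrate Luciferin-PPXE at 25uM, luminescent luciferin detection followed a 60-min RT NADPH reaction; data scaled to 57 uM ketoconazole.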

[19] = MultiTox-Fluor Cytotoxicity Assay - LYMP1-003 - Live Cells (AID 962); further: potency means the concentration at half of the fitted maximal effect
Procedure, shortened: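 Human lymphoblastoid line LYMP1-003 in complete culture medium, treated 16 hr with titrated compounds. Viable cells quantified via cell-permeant GF-AFC substrate fluorescence; AC50 derived by Hill fitting.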

[20] = Cellular Toxicity (caspase-3) H-4-II-E (AID 663); conditions: H-4-II-E rat hepatoma, scaled: DMSO 0%, 100 µM tamoxifen 100%; at 92.2 µM (top of the series)
Procedure, shortened: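 H-4-II-E rat hepatoma, 1500 cells/well, 5 hr settle at 37 °C; compound 16 hr, 37 °C, complete medium; Caspase-Glo 3/7, 20 min RT; luminescence. DMSO = 0%, 100 uM tamoxifen = 100%; Hill-equation AC50.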

Sequence of Cytochrome P450 3A4 (Homo sapiens) (P08684 whole entry, looked up): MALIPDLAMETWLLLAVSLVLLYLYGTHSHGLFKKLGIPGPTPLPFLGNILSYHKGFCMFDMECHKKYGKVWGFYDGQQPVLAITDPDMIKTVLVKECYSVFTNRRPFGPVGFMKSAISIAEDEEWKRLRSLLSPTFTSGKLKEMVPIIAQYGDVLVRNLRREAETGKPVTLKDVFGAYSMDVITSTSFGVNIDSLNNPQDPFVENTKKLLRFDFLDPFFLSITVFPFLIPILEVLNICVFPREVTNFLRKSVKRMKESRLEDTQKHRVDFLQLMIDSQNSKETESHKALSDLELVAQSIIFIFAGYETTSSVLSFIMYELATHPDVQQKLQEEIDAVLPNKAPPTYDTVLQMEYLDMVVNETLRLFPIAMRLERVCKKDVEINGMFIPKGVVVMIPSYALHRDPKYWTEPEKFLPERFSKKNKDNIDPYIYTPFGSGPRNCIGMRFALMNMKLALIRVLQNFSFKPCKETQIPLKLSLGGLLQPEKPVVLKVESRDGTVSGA

SMILES | caspase-3 activation [1] | outcome [2] | caspase-3 activation [3] [%] | outcome [4] | outcome [5] | Potency [6] | Potency [7] | Potency [8] | outcome [9] | outcome [10] | outcome [11] | outcome [12] | outcome [13] | Potency [14] | Potency [15] | Potency [16] | Potency [17] | outcome [18] | Potency [19] | caspase-3 activation [20]
O=c1[nH][nH]c(=O)c2cc([N+](=O)[O-])ccc12 | -0.0154% | inactive | 4.2 | inactive | inactive | inactive | inactive | inactive | inactive | inactive | inactive | inactive | inactive | inactive | inactive | inactive |  |  |  | 
CC(C)(O)CCC(C)(C)O | -1.06% | inactive | 5.12 | inactive | inactive | inactive | inactive | inactive | inactive | inactive | inactive | inactive |  | inactive | inactive | inactive | inactive |  |  | 
Nc1cc([N+](=O)[O-])ccc1C(=O)O | -0.673% | inactive | -2.97 | inactive | inactive | inactive |  | inactive | inactive | inactive | inactive | inactive |  | inactive | inactive | inactive | inactive | inactive | inactive | 
Cc1ccccc1C#N | 0.378% | inactive | -1.44 | inactive | inactive | inactive | inactive | inactive | inactive | inactive |  | inactive | inactive | inactive | inactive | inactive | inactive |  | inactive | 
C=Cc1ccccc1C=C | 0.384% | inactive | 1.48 | inactive | inactive | inactive | inactive | inactive | inactive | inactive | inactive | inactive | inactive | inactive | inactive | inactive | inactive |  | inactive | 
CC(C)Nc1ccccc1 | 1.26% | inactive | 2.55 | inactive |  | inactive | inactive | inactive | inactive | inactive |  | inactive | inactive | inactive | inactive | inactive | inactive |  | inactive | 
ClCCl | -1.27% | inactive | 1.14 | inactive | inactive | inactive | inactive |  | inactive | inactive | inactive |  | inactive | inactive | inactive | inactive | inactive |  | inactive | 
CC1=C(/C=C/C(C)=C/C=C/C(C)=C\C=O)C(C)(C)CCC1 | 90.3% (active) |  |  |  |  | 31.6 µM (active) |  |  |  |  |  |  |  | 31.6 µM (active) | 63.1 µM (active) | 39.8 µM (active) | 50.1 µM (active) | inactive | 50.1 µM (active) | 113% (active)
COC(=O)CCCC(=O)OC | -0.518% | inactive | -0.162 | inactive |  | inactive | inactive | inactive | inactive | inactive | inactive | inactive | inactive | inactive | inactive | inactive | inactive |  | inactive | 
CC(=O)CCc1ccccc1 | -0.0155% | inactive | 0.352 | inactive | inactive | inactive | inactive | inactive | inactive | inactive | inactive | inactive | inactive | inactive | inactive | inactive | inactive |  | inactive | 
C1CCOC1 | -0.124% | inactive | -1.25 | inactive | inactive | inactive | inactive | inactive | inactive | inactive | inactive | inactive | inactive | inactive | inactive | inactive | inactive |  | inactive | 
CSCCC=O | 0.0965% | inactive | -2.79 | inactive | inactive | inactive | inactive | inactive | inactive | inactive | inactive | inactive | inactive | inactive | inactive | inactive | inactive |  | inactive | 
N#CCc1ccccc1[N+](=O)[O-] | -0.803% | inactive |  | inactive | inactive | inactive | inactive | inactive | inactive | inactive | inactive | inactive | inactive | inactive | inactive | inactive | inactive |  | inactive | 1.83%
C=Cc1ccc(C=C)cc1 | -0.657% | inactive | 0.511 | inactive | inactive | inactive | inactive | inactive | inactive | inactive | inactive | inactive |  | inactive | inactive |  | inactive |  | inactive | 
OC(CCl)CCl | 2.07% | inactive | 2.01 | inactive |  | inactive | inactive |  | inactive | inactive | inactive | inactive | inactive | inactive | inactive | inactive |  |  | inactive | 
